An excerpt weighted towards active compounds, which were near 3.5% of everything screened.
rCAG RNA binder – molecules binding r(CAG) RNA repeats. r(CAG) RNA repeat, TO-PRO-1 dye displacement fluorescence. inhibition, % at 3 µM. 1.3% of 370,000 active. AID 651821;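 active = inhibition above the plate cutoff, the mean of all test compounds on that plate plus 3 SD, cut at about 35% in these data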;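 note: higher means more dye released from RNA so lower well fluorescence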
MBD2 inh – blocks human MBD2 binding to methylated DNA; Q9UBB5; TR-FRET, MBD2 binding to methylated oligonucleotide; inhibition, % at 4.4 µM; 0.31% of 370,000 active; in the data active = inhibition above about 13%
PG9 Ab binder – binds the HIV-1 gp120 antibody PG9; TR-FRET gp120-PG9 antibody binding; inhibition, % at 6.7 µM; 0.43% of 360,000 active; in the data active = inhibition above about 8.5%
DNMT1 inh – DNMT1 (human) enzyme inhibition; P26358; DNMT1 molecular beacon, Hinp1I cleavage, fluorescence; inhibition (reported as % activation of signal), % at 10 µM; 0.83% of 360,000 active; AID 588458; in the data active = inhibition above about 50%
UHRF1 MBD2 ctr – blocks human UHRF1 binding to methylated DNA | UHRF1 binding to methylated oligo, TR-FRET | inhibition, % at 4.4 µM | AID 687016 | 0.75% of 370,000 active | Q96T88; in the data active = inhibition above about 21%;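 note: UHRF1 SRA domain binding a hemimethylated CpG hairpin DNA probe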
LEDGF integ inh – blocks HIV-1 LEDGF/p75-dependent DNA integration; 0.64% of 370,000 active; TR-FRET IN-LEDGF/p75 DNA integration, Eu/Cy5; inhibition, % at 3.7 µM;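 active = inhibition above the screen-wide mean plus 3 SD, cut at about 13% in these data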;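 note: signal is the Cy5 over europium emission ratio at 671 and 618 nm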
rCAG bind conf – r(CAG) RNA repeat binding, confirmation | AID 652065 | inhibition, % at 3 µM | shares compounds with rCAG RNA binder | 70% of 4,300 active | TO-PRO-1 dye displacement fluorescence;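 active = inhibition above a per-plate cutoff, the mean inhibition of sample wells plus 3 SD, cut at about 35% in these data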;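 note: loss of TO-PRO-1 fluorescence as compound displaces dye from 1x1 AA loop RNA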
DNA CAG counter – DNA CAG dye complex inhibition counter-screen. shares compounds with rCAG RNA binder. d(CAG) DNA oligo TO-PRO-1 dye displacement, fluorescence. inhibition, % at 3 µM. 94% of 4,300 active. AID 652068;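 active = inhibition above its plate's cutoff, the mean test-well inhibition plus 3 SD, cut at about 4.8% in these data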;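 note: hits displace the dye from DNA and so lower well fluorescence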
Of the large screens only hits and unclear results are named; the others gave an inactive call (follow-up assays come after a bar, where shown).

CC(NC(=O)c1ccc(Cl)c(S(=O)(=O)N2CCCCCC2)c1)c1cccnc1 (configuration not stated)	none
Cc1cc(OCc2nn[nH]n2)c2c(C)c(CC(=O)O)c(=O)oc2c1	none
O=C(Cn1cc(COc2ccc(Cl)c(Cl)c2)nn1)NS(=O)(=O)c1ccccc1C(F)(F)F	rCAG RNA binder 59.5 | rCAG bind conf 63.3 | DNA CAG counter 15.7
COc1ccc(C(=O)N/C(=C\c2cn(S(=O)(=O)N(C)C)c3ccccc23)C(=O)N2CCCC2)cc1	none
C[C@H]1C2CC(OC(=O)Nc3ccc(C#N)cc3)C(C2)[C@H]2CCCCN21 (some centres not stated)	none (no result: PG9 Ab binder, DNMT1 inh)
CCOc1ccccc1-n1c(SCC(=O)Nc2ccccc2C(=O)O)nc2ccccc2c1=O	rCAG RNA binder 35.5 | rCAG bind conf inactive | DNA CAG counter 7.8
CC1(NC(=S)Nc2ccc3ccccc3c2)CCS(=O)(=O)C1 (configuration not stated)	none
Cc1c(C)c2ccc(OCC(=O)NC(Cc3ccc(Cl)cc3)C(=O)O)cc2oc1=O (configuration not stated)	none
COC(=O)c1ccc(CN(c2ccc(C(=O)O)c(O)c2)S(=O)(=O)c2ccc(Cl)c([N+](=O)[O-])c2)cc1	rCAG RNA binder 43 | rCAG bind conf 52 | DNA CAG counter 18
CCCn1c(N)c(C(=O)CN(C)CC(=O)Nc2c(Cl)cccc2Cl)c(=O)[nH]c1=O	none
CCCCC(NC(=O)Cc1c(C)c2cc3c(-c4ccccc4)coc3c(C)c2oc1=O)C(=O)O (configuration not stated)	rCAG RNA binder 37 | rCAG bind conf 65 | DNA CAG counter 24
O=C(/C=C/c1cccs1)Nc1sc2c(c1C(=O)O)CCCC2	rCAG RNA binder 53.0 | rCAG bind conf inactive | DNA CAG counter 6.7
O=C1NC(=S)/C(=C\c2ccc(-c3ccccc3Cl)o2)S1	rCAG RNA binder 79.8 | rCAG bind conf 67.5 | DNA CAG counter 34.5
O=C(O)c1ccc2c(c1)SC1=NS(=O)(=O)CCN12	none
Cc1cc(NS(=O)(=O)c2ccc(NC(=O)/C=C/c3c(F)cccc3Cl)cc2)nc(C)n1	rCAG RNA binder 43.1 | rCAG bind conf inactive | DNA CAG counter 8.7
O=C(O)c1cccc(S(=O)(=O)N(Cc2ccccc2)c2ccc(Cl)cc2)c1	rCAG RNA binder 38 | rCAG bind conf 41 | DNA CAG counter 12
O=C(c1ccc(NC(=O)C(c2ccccc2)c2ccccc2)cc1)c1ccc(C(=O)O)c(C(=O)O)c1	rCAG RNA binder 41.8 | rCAG bind conf inactive | DNA CAG counter inactive
CN(CCO)c1nc(N)c2c(N)nc3c(c2c1C#N)CC(=O)N3Cc1cccs1	rCAG RNA binder 38.1 | rCAG bind conf inactive | DNA CAG counter 9.2
COc1ccc(NS(=O)(=O)c2cccc(C(=O)Nc3ccccc3C(=O)O)c2)cc1	rCAG RNA binder 66.4 | rCAG bind conf 51.9 | DNA CAG counter 19.8
CC(C)C(N)c1csc(NC(=O)Nc2ccc(OC(F)(F)F)cc2)n1 (configuration not stated)	rCAG RNA binder 40.1 | rCAG bind conf inactive | DNA CAG counter inactive
O=C(CSc1nnc(-c2ccncc2)o1)NC1CCCCC1	none
CCCCN(C=O)c1c(CC)nc2ccc(C(=O)NCCc3ccccn3)cn12	none
Cc1ccccc1OCC(=O)N/N=C/c1sc(=O)n(Cc2cccc(C(=O)O)c2)c1Cl	rCAG RNA binder 46 | rCAG bind conf 40 | DNA CAG counter 11
COc1ccc(-c2cc(C(=O)Nc3cc(C)ccc3O)no2)cc1	none
O=C(C1CC(=O)N(c2ccc(Cl)cc2)C1)N1CCN(Cc2ccc3c(c2)OCO3)CC1 (configuration not stated)	none
Cc1ccc(C)c(S(=O)(=O)Nc2ccc(O)c3ccccc23)c1	none
CN(C)c1ccc(/C=C(/NC(=O)c2ccccc2Cl)C(=O)NCCN2CCOCC2)cc1	none
Cc1ccc(-c2nn(-c3ccccc3)cc2C2CC(c3cccs3)=NN2C(=O)CCC(=O)O)cc1 (configuration not stated)	none
CCOC(=O)c1oc2c(C)c(O)ccc2c(=O)c1-c1nncn1-c1ccccc1	none
CCCOc1ccc(/C=N/NC(=S)Nc2ccccc2[N+](=O)[O-])c(O)c1	rCAG RNA binder 49 (no result: DNMT1 inh) | rCAG bind conf 45 | DNA CAG counter 20
N#Cc1ccc(NC(=S)N2CCC3CC2c2cc(-c4ccc5c(c4)OCO5)ccc23)cc1 (configuration not stated)	none
Cn1c(=O)c(C(=O)c2ccccc2)c(O)c2ccccc21	none
O=C(O)CCN1C(=O)/C(=C/c2ccc(F)cc2F)SC1=S	none (no result: rCAG RNA binder, PG9 Ab binder, DNMT1 inh)
Cc1ccc(S(=O)(=O)N2CCN(C(=O)COC(=O)/C=C/c3ccccc3)CC2)c(C)c1	none
CCNC(=O)N(C)[C@H]1C[C@H]2c3[nH]c4cccc(-c5ccc6c(c5)OCO6)c4c3CCN2C[C@H]1[C@H](C)O	none (no result: PG9 Ab binder, DNMT1 inh)
CC1(C(=O)NS(=O)(=O)c2ccc(Cl)cc2)CCN1C(=O)c1ccccc1CCc1ccccc1 (configuration not stated)	rCAG RNA binder 44.7 | rCAG bind conf 58.5 | DNA CAG counter 19.6
CCc1oc2ccccc2c1C(=O)c1cc(Br)c(O)c(Br)c1	rCAG RNA binder 57 | rCAG bind conf 63 | DNA CAG counter 17
O=C(NNC(=S)Nc1cccc2ccccc12)c1cccc(Br)c1	rCAG RNA binder 66 | rCAG bind conf 72 | DNA CAG counter 36
COc1ccc(NC(=O)Nc2nc3ccccc3s2)cc1	rCAG RNA binder 48 | rCAG bind conf inactive | DNA CAG counter 18
Cc1cc(SC(C)C(=O)O)nc2ccccc12 (configuration not stated)	none
O=C1NC(=O)/C(=C/c2ccc(-c3cc(C(=O)O)ccc3Cl)o2)S1	rCAG RNA binder 53.1 | rCAG bind conf 52.1 | DNA CAG counter 14.7
Cc1ccc(S(=O)(=O)N/N=C2/CC(c3ccccc3)Oc3ccccc32)cc1[N+](=O)[O-] (configuration not stated)	rCAG RNA binder 42 | rCAG bind conf 76 | DNA CAG counter 37
Cc1ccc(-c2csc(NC(=O)c3ccc(C)o3)n2)cc1	none
CCn1c(-c2cccs2)nc2ccccc21	none

Source: PubChem BioAssay (several laboratories)
